HCMV inh: inhibitors of human cytomegalovirus | HFF cells, HCMV-luciferase reporter, 72 h; hits give low values | activity change, negative = inhibition, % at 57.5 µM | actives 4.5% (n = 410,000) | AID 1259415; in the data active = activity change below about -60%; inconclusive = no clear call, values can overlap the other calls; inactive = above about -39%; also: % is scaled to controls: 0 for no effect and ±100 for the full control effect
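Human foreskin fibroblasts infected with luciferase-reporter HCMV at MOI 1 PFU/cell, compounds at two doses. Luciferase measured 72 h post infection; normalized to buffer-only basal and Salinomycin (10uM) controls.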
SARS PLP yeast: SARS-CoV PLP inhibition in yeast. actives 0.19% (n = 330,000). Potency, µM (top dose mostly 32.9 µM), for inactives: at the top dose activity, positive = growth rescue, most hits filed as activators. S. cerevisiae expressing SARS-CoV PLpro, growth rescue; calls by dose curve; also: potency is read from the fitted curve at half-maximal effect; 0% is about no effect; nearly all actives have a fitted effect of over 55% in size
Pf growth 96h: inhibits malaria parasite growth, 96 h | P. falciparum luciferase reporter growth, 96 h | Potency, µM (highest dose often 28.7 µM), for the others: at the highest dose activity change, negative = inhibition, most hits filed as inhibitors | actives 6.9% (n = 320,000) | AID 504834; also: potency is read from the fitted curve at half-maximal effect; % is scaled to controls: 0 for no effect and ±100 for the full control effect
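Compounds incubated with erythrocytes infected by luciferase-expressing P. falciparum (2% hematocrit, 0.05% parasitemia final) for 96 hours, 37 C in 5% CO2. Growth inhibition scored as decreased luciferase luminescence.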
Pf growth 48h: P. falciparum growth inhibition at 48 hours (one generation); P. falciparum luciferase growth in erythrocytes, 48 h; Potency, µM (top dose mostly 28.7 µM), for the others: at the top dose activity change, negative = inhibition, hits mostly inhibitors; actives 5.9% (n = 310,000); also: potency is read from the fitted curve at half-maximal effect; % is scaled to controls: 0 for no effect and ±100 for the full control effect
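Cell-based growth assay: transgenic P. falciparum expressing firefly luciferase, cultured in red cells within RPMI 1640 containing 0.5% w/v Albumax, 24 mM bicarbonate and gentamycin. A drop in luciferase activity indicates inhibition.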
HCV inhibitor: blocks hepatitis C virus | Potency, µM (series often up to 41.8 µM), without a hit: at the highest dose activity change, negative = inhibition, usual class: inhibitors | Huh7.5.1 HCVcc-Cre infection, luciferase reporter, 44 h | AID 651820 | actives 3.4% (n = 340,000); also: potency is read from the fitted curve at half-maximal effect; % is scaled to controls: 0 for no effect and ±100 for the full control effect
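Antiviral activity was scored by luciferase reporter output from cells infected with HCVcc-Cre (~0.5 moi) in presence of compound, 44 h infection period, cells seeded 1,000/well 4 h prior.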
Sm TGR inh: S. mansoni TGR enzyme inhibition | Q962Y6 | purified TGR, DTNB reduction, TNB absorbance 405 nm | Potency, µM (top dose mostly 114 µM), for the others: top-dose activity change, negative = inhibition, most hits filed as inhibitors | actives 3% (n = 360,000) | AID 485364; also: potency is read from the fitted curve at half-maximal effect; % is scaled to controls: 0 for no effect and ±100 for the full control effect; nearly all actives have a fitted effect of over 60% in size
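Kinetic colorimetric format: TGR-catalysed, NADPH-driven DTNB reduction monitored via TNB absorbance. Enzyme dispensed at 20 nM; compound exposure 15 min at room temperature before reaction start.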
* = called active by the depositor; ? = inconclusive; . = no result given; ! = not active in a repeat; [ ] = dose if it differs, or a comment. An excerpt weighted towards active compounds, which were near 15% of everything screened. Unless noted, calls follow the shape of the dose curve; as a rule, active = well fitted curve in the direction sought with a large enough effect; inconclusive = small, poorly fitted or top-dose-only effect, or another doubt; inactive = no such curve, though single readings can be large; an effect the other way counts as inactive or inconclusive.

SMILES	HCMV inh	SARS PLP yeast	Pf growth 96h	Pf growth 48h	HCV inhibitor	Sm TGR inh
CC(NC(=O)C(=O)NN=C1CCCCCCCCCCC1)c1ccccc1 (configuration not stated)	28	0%	328%	3%	5%	-23%
COc1cccc(/C=C/C(=O)c2ccc3c(c2)OCO3)c1OC	.	-2%	-2%	4%	-7%	-19%
COc1ccc2c(c1)c1ccc3c(c1n2C)C(=O)C=CC3=O	2	1%	?	?	?	1.3µM*
O=C(c1ccc(Br)o1)N1CCN(c2ncccn2)CC1	20	5%	?	.	14%	-3%
COc1ccc(CCNS(=O)(=O)c2cc3c4c(c2)CC(=O)N4CCC3)cc1	30	-3%	-6%	9.3µM*	-11%	6%
Cc1noc(C)c1CSCC(=O)Nc1cc(Cl)ccc1N1CCCCC1	-25	-2%	6.6µM*	?	10µM*	-2%
Cc1ccccc1CNS(=O)(=O)c1c(C(=O)N2CCCCC2)c(C)n(C)c1C	-23	5%	-16%	-8%	24%	-5%
CCc1nnc2c(NCCc3ccccc3)nc3ccccc3n12	67	-1%	5%	5%	-22%	10%
O=C(Nc1oc2ccccc2c(=O)c1-c1ccc(Cl)cc1)c1ccco1	3	.	9%	11%	-10%	2%
Cc1cc(C(=O)CN2C(=O)NC3(CCCc4sccc43)C2=O)c(C)n1-c1ccc(Cl)cc1 (configuration not stated)	-62*	0%	?	9.3µM*	-26%	2%
O=C(NCCc1ccccc1)C1CCN(S(=O)(=O)c2cccnc2)CC1	-15	-4%	7.4µM*	.	10%	1%
NC(N)=NS(=O)(=O)c1ccc(NC(=S)NC(=O)c2ccccc2)cc1	0	-4%	5%	19%	2%	16µM*
N#Cc1cccnc1N1CCN(C(=O)c2cccc3c2C(=O)c2ccc(Cl)cc2S3(=O)=O)CC1	32	-19%	?	?	13µM*	-32%
COc1ccc(/C=N/NC(=O)c2cc(OC)c(OC)c(OC)c2)cc1CN1CCc2cc(OC)c(OC)cc2C1C (configuration not stated)	-18	-2%	?	?	2µM*	5%
COc1ccc(NC(=S)N2CCN(C(c3ccccc3)c3ccccc3)CC2)c(OC)c1	11	-2%	72%	5.2µM*	?	7%
Cc1ccccc1CCN1CCCC(CN(C)C(=O)c2ccc3ncccc3c2)C1 (configuration not stated)	-18	-1%	?	?	-3%	3%
COc1ccc(Cc2c(-c3ccccc3)nc3c4ccccc4ccn23)c(C)c1	-3	.	.	.	.	.
Cc1ccc(Cl)cc1S(=O)(=O)N1CCC(C(=O)NC2CCN(Cc3ccccc3)CC2)CC1	-72*	-2%	0%	7.4µM*	?	-6%
COc1cc2nc(NCCc3cccc(C)c3)n3nc(-c4ccccc4)nc3c2cc1OC	-2	.	.	.	.	5%
COc1ccc(Br)cc1CNC(=O)c1cc(=O)[nH]c2ccc(S(=O)(=O)N3CCCCC3C)cc12 (configuration not stated)	?	.	.	.	.	5%
CC(C)(C)C(=O)Nc1cccc(-c2nc3ccccc3c(=O)o2)c1	11	2%	96%	62%	23%	-31%
COc1cc(/C=C2\N=C(c3c(-c4ccccc4)noc3C)OC2=O)ccc1OC(C)=O	63	5%	4%	13µM*	-6%	-6%
CCCn1cc(CN2CCC(n3nccc3NC(=O)c3ccc4c(c3)OCO4)CC2)c(C)n1	59	3%	9.3µM*	3%	1%	-2%
C[C@H](NC(=O)[C@@H]1CSC2c3ccccc3C(=O)N21)C(=O)NC1CCCC1 (some centres not stated)	10	-3%	-13%	-17%	16%	-1%
CCC(C)(C)n1nnnc1C(c1cc2ccc(OC)cc2[nH]c1=O)N1CCCCC1 (configuration not stated)	-4	10%	-20%	.	-19%	3%
SMILES	HCMV inh	SARS PLP yeast	Pf growth 96h	Pf growth 48h	HCV inhibitor	Sm TGR inh
COc1ccc(Cc2nnc(SC(C)C(=O)Nc3ccc(F)cc3Cl)o2)cc1 (configuration not stated)	18	2%	?	1%	-13%[8.37 µM]	-1%
COc1ccccc1C(=O)Nc1ccc2oc(-c3ccc(F)cc3)nc2c1	57	-9%	10µM*	5%	?	-1%
O=C(CC1C(=O)NCCN1CC1CCCCC1)NCc1ccc(Cl)cc1 (configuration not stated)	-8	0%	?	2%	3%	?
COc1cccc(/C=C/C(=O)OCC(=O)Nc2nnc(-c3ccccc3)o2)c1	.	2%	?	26%	-6%	6%
COc1ccc(-c2c[n+](CC(=O)N3c4ccccc4Sc4ccccc43)c3n2CCC3)cc1	-34	0%	1.7µM*	2.6µM*	-4%	-2%
Cc1oc(-c2ccc3c(c2)OCCO3)cc1C(=O)NC(Cc1ccccc1)C(=O)O (configuration not stated)	-17	-1%	22%	-18%	5%	35µM*
CN(C)CCC(=O)c1ccc2c(c1)OCO2	15	-33%	-13%	-13%	-17%	0.63µM*
CCOC(=O)Nc1ccc2c(c1)N(C(=O)OCCN(C)C)c1ccccc1CC2	-19	-3%	1.5µM*!	-10%	-20%	-7%
Cc1cccc(-c2noc(-c3cccnc3NCc3ccco3)n2)c1	1	.	.	.	.	-4%
CCOC(=O)N1CCN(C(=O)c2ccc(N3CCCC3=O)cc2)CC1	7	9%	179%	-6%	28%	6%

Bioassay records (PubChem BioAssay)
